Inconclusive results are not listed. Activity calls are given as the source filed them. The call rests on the fitted dose curve; in most records, active means well fitted activation curve with a large enough effect; inconclusive means small, poorly fitted or top-dose-only effect; inactive means flat fitted curve, though single readings scatter.
These compounds were tested against Relaxin receptor 2 (Homo sapiens) (UniProt Q8WXD0) (assay: qHTS Assay for Agonists of the Relaxin Receptor RXFP1: RXFP2 Hit Validation). Conditions: HEK293 RXFP2 cAMP TR-FRET, 30 min; series mostly up to 115 µM.
Summary of the method: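 HEK293 cells expressing RXFP2, cultured 16-24 hr, treated 30 min at 37C with compounds plus PDE4 inhibitor Ro 20174. cAMP measured by HTRF TR-FRET; EC50 from Hill fits, normalized to buffer and 29 nM porcine relaxin.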
Further: nearly all actives have a fitted effect of over 65% in size.
Potency means the concentration at half of the fitted maximal effect.

Relaxin receptor 2 (Homo sapiens), sequence (Q8WXD0 whole entry, looked up): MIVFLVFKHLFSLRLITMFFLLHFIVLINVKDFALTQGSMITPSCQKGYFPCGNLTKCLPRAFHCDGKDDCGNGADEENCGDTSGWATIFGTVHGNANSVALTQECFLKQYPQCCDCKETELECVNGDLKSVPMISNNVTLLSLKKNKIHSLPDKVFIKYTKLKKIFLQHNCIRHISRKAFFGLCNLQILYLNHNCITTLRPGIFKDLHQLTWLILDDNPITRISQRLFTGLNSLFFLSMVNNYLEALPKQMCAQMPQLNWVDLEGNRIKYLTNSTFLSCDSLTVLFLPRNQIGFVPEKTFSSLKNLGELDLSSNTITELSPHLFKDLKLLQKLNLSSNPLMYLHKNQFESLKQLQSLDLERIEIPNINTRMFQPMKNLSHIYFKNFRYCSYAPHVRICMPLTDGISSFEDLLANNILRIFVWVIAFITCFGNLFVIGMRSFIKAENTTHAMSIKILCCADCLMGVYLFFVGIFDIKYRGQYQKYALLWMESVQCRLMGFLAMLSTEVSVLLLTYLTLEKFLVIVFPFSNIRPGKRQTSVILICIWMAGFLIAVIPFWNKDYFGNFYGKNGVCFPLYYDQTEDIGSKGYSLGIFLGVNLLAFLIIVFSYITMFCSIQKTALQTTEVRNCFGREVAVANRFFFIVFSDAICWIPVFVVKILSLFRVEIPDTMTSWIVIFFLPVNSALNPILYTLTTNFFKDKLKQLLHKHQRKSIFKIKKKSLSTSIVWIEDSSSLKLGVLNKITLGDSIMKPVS

Potency, active:
CC(=O)Nc1ccc(S(=O)(=O)NCc2cc(=O)n(C)c(=O)n2C)cc1 30.9 µM, CCc1nnc(NC(=O)CSc2nc(C)nc3c2c(=O)n(C)c(=O)n3C)s1 10.9 µM, Cn1c(=O)c2sccc2n2c(CCCC(=O)NCCc3ccc(S(N)(=O)=O)cc3)nnc12 43.6 µM, CC1CCN(S(=O)(=O)c2ccc3nc(N4CCN(c5ccccc5)CC4)ccc3c2)CC1 15.4 µM, CCc1cc2c(=O)nc3n(c2s1)Cc1ccccc1/C3=C(/O)c1cccc([N+](=O)[O-])c1 6.16 µM

Potency, inactive:
CN1CCN(C(=O)CCc2nnc3ccc(N4CCC5(CC4)OCCO5)nn23)CC1, Cc1cccc(-c2nnc(SCC(=O)NC3CC3)n2C)c1, O=C(Nc1ccccc1C(=O)N1CCN(c2ccccc2)CC1)c1ccco1, C=C(C)C(=O)Nc1cccc(C2=NOC3(C2)C[C@@H](C(N)=O)N(C(=O)c2ccc(Cl)cc2)C3)c1 (some centres not stated), Nc1cc2ccncc2c2ccccc12, COc1cc(-c2nnc(SCC(=O)N(C)C3CCS(=O)(=O)C3)o2)cc(OC)c1OC (configuration not stated), COc1ccc(NC(=O)CSc2nc(-c3ccc(C)cc3)cc(C(F)(F)F)c2C#N)cc1, CC1(C)Cc2c(sc3ncnc(NN)c23)CO1, O=C(Nc1ccccc1C(=O)NCc1ccccc1)c1ccco1, Cc1ccc2cc(CN(C(=O)c3cccs3)c3ccccc3)c(=O)[nH]c2c1, Cc1cccc(NC(=O)c2ccccc2NC(=O)c2ccco2)c1, COc1ccc(OC)c(CNC(=O)C2CCN(C(=O)N(C)C)CC2)c1

From PubChem BioAssay AID489043 (National Center for Advancing Translational Sciences (NCATS), 2010)
